Where “and” joins values, the source holds several entries; their conditions need not be identical. Equal values may be shown once. Results filed as inconclusive are left out. Where a call stands in place of a potency, no number is given. Unmarked numbers belong to inactive results. Calls of active or inactive are those of the source. Calls follow the shape of the dose curve; as a rule, active = well fitted activation curve with a large enough effect in the repeat runs; inconclusive = weak or mixed curves; inactive = flat fitted curve, though single readings scatter.
Assay: A CellTox Green Cytotoxicity Assay to monitor cytotoxicity in HEK293 cells - 8 hour (AID 1224884); also: nearly all actives have a fitted effect of over 35% in size
Conditions: CellTox Green fluorescence; series mostly up to 76.8 µM
Excerpt: National Center for Advancing Translational Sciences [NCATS]
NIH Chemical Genomics Center [NCGC]
U.S. Environmental Protection Agency [EPA]
National Institutes of Environmental Health Sciences [NIEHS]
National Toxicology Program [NTP]
Cell-based models are critical for drug discovery. Determining the natural cytotoxic effects resulting from test compounds is an essential research activity. A CellTox Green Cytotoxicity Assay to monitor cytotoxicity in real time of continues cell culture during 40 hours of the compound treatment was used to screen Tox21 10K library compounds in Hek293 cells. CellTox Green Cytotoxicity Assay is a nonlytic, homogeneous, biofluorescent method to measure cytotoxicity in cell culture after experimental manipulation. The assay system uses a proprietary asymmetric cyanine dye that is excluded from viable cells but preferentially stains the dead cell's DNA. […] Viable cells produce no appreciable increases in fluorescence. Therefore, the fluorescence signal produced by the binding interaction with dead cell DNA is proportional to cytotoxicity.
The mixture of Hek293 cell suspension and reagents were dispensed at 600cells/6 ul/well in 1536-well tissue culture treated black solid bottom plates using a Multidrop dispenser. After the assay plates were incubated at a 37 C/5% CO2 incubator for 5 hours, 23 nL of compounds dissolved in DMSO, positive and negative controls was transferred to the assay plate by a pintool work station. The plates were incubated at 37 C for 40 hours. The fluorescence intensity were measured at 0h, 8h, 16h, 24h, 32h and 40h time points using ViewLux plate reader during compound treatment.
Potency is read from the fitted curve at half-maximal effect.

| SMILES | Potency | cytotoxicity increase |
| --- | --- | --- |
| CC(C)=CC1CC(C)CCO1 (stereo not given) | inactive | – |
| Clc1ccc(C(Cn2ccnc2)OCc2ccsc2Cl)c(Cl)c1 (stereo not given) | inactive | – |
| CCCCCCS | inactive | – |
| C=C/C=C/C=C/CCCCC | – | -3.53% [at 15.8 µM] |
| CCCCCCCCCCCCCOP(=O)(O)O | inactive | – |
| CCOC(=O)[C@@](C)(N)Cc1ccc(O)c(O)c1 | inactive | – |
| O=C[C@H](O)[C@H](O)[C@H](O)CO | inactive | – |
| CCc1c(C(=O)O)c(=O)cnn1-c1ccc(Cl)cc1 | inactive | – |
| O=C(O)Cc1ccc(OCCNC[C@H](O)c2ccccc2)cc1 | inactive | – |
| CC(=O)c1ccccc1N | inactive | – |
| CC(=O)OC(OC(C)=O)c1ccc([N+](=O)[O-])o1 | inactive | – |
| Cc1ccc2ccc3cccc4ccc1c2c34 | inactive | – |
| Nc1ccc2cc3ccc(N)cc3nc2c1 | 49 µM (active) and 21.3 µM (active) | – |
| O=Nc1ccc(NO)cc1 | inactive | – |
| CNC(=O)c1cc(Oc2ccc(NC(=O)Nc3ccc(Cl)c(C(F)(F)F)c3)cc2)ccn1 | inactive | – |
| c1cc[nH]c1 | inactive | – |
| CCCCC(CC)COC(=O)c1ccc(O)cc1 (stereo not given) | 43.5 µM (active) | – |
| C=C(C)C(=O)OCCC[Si](Cl)(Cl)Cl | inactive | – |
| CCCSS/C(CCO)=C(\C)N(C=O)Cc1cnc(C)nc1N | inactive | – |
| COc1ccc2sc(C(=O)Nc3nnn[nH]3)c(OC(C)C)c2c1 | inactive | – |

| SMILES | Potency | cytotoxicity increase |
| --- | --- | --- |
| O=C1OC(=O)c2ccc3c4c(ccc1c24)C(=O)OC3=O | inactive | – |
| CCCCCCC(C)Nc1ccc(Nc2ccccc2)cc1 (stereo not given) | inactive | – |
| CCCN(CCc1cccs1)[C@H]1CCc2c(O)cccc2C1 | inactive | – |
| CCOC(=O)N1CCC(=C2c3ccc(Cl)cc3CCc3cccnc32)CC1 | inactive | – |
| c1cc2c3c(c1)ccc1cccc(c13)C2 | 56.1 µM (active) | – |
| Clc1cccnc1 | inactive | – |
| COc1cc(C(=O)NS(=O)(=O)c2ccccc2C)ccc1Cc1cn(C)c2ccc(NC(=O)OC3CCCC3)cc12 | inactive | – |
| c1ccc(Sc2ccccc2)cc1 | inactive | – |
| CC1=C(/C=C/C(C)=C/C=C/C(C)=C\C=O)C(C)(C)CCC1 | inactive | – |
| CCOCOCC | inactive | – |
| CCOCN(C(=O)CS(=O)(=O)O)c1c(C)cccc1CC | inactive | – |
| COc1cccc(OC)c1O | inactive | – |
| O=C(O)CC(=O)O | inactive | – |
| CC=O | 57.5 µM (active) | – |
| CC(=O)Oc1ccc(C2(c3ccc(OC(C)=O)cc3)Oc3ccccc3NC2=O)cc1 | inactive | – |
| Clc1ccccc1CN1CCc2sccc2C1 | inactive | – |
| CCCCCCCCCCCCOC(=O)c1cc(O)c(O)c(O)c1 | 54.7 µM (active) | – |
| C1CC(COCC2CO2)CCC1COCC1CO1 (stereo not given) | inactive | – |
| C=CCCCCCCC=C | inactive | – |
| Cc1cc(C)c(C=O)c(C)c1 | inactive | – |

Source: PubChem BioAssay (Tox21)
